# Bioassay records from PubChem BioAssay.
# Sampled rows, rich in hits. Any-hit rate of the full collection: about 27%.
# sEH act: activators of human soluble epoxide hydrolase; P34913; purified human sEH enzymatic activity, activator screen; activation, % at 2 µM; hit rate 0.04% among 91,000; AID 717; in the data active = activation above about 37%
# CYP2C19 inhib: human CYP2C19 inhibition. CYP2C19 Supersomes, luciferin-H EGE luminescence, 30 min. P33261. hit rate 21% among 96,000. AID 778. inhibition, % at 5 µM;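 active = CYP2C19 inhibition above a set limit at 5 µM in the primary screen, cut at about 50% in these data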;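 note: plate controls were negative control wells for no effect and 2.5 mM tranylcypromine positive control for full effect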
# Target sequence (P33261 whole entry, looked up): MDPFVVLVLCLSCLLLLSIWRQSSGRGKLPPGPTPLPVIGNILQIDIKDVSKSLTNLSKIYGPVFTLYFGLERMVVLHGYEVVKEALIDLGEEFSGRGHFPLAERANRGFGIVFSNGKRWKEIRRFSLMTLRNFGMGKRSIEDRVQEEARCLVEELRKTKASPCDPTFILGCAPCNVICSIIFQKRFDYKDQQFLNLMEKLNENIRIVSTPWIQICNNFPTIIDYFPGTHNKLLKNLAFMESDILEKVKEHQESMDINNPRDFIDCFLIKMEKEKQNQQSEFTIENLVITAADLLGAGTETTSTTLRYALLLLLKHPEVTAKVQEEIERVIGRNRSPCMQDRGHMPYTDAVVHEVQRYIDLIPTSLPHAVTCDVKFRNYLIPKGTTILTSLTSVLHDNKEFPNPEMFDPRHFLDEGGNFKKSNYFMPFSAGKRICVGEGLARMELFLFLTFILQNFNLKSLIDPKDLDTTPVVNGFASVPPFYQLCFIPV
# CYP2C19 act: increases human CYP2C19 enzyme activity | P33261 | recombinant CYP2C19, luciferin-H EGE luminescence; hits give high values; 0 = fully inhibited enzyme, 1 = untreated enzyme | activation factor at 5 µM | 96,000 tested, under 10 active | AID 1025;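 active = activation factor of at least 2 at 5 µM in the primary screen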;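 note: 0 = wells with 2.5 mM tranylcypromine and 1 = vehicle-only wells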
# CYP2C9 inh: human CYP2C9 inhibition | P11712 | CYP2C9 Supersomes, luciferin-H conversion, luminescence | inhibition, % at 5 µM | hit rate 20% among 96,000 | AID 777;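 active = blocking of liver enzyme CYP2C9 beyond about 50% at 5 µM, limit read from the data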
# CYP2C9 activ: increases human cytochrome P450 2C9 activity | recombinant CYP2C9, luciferin-H conversion, luminescence; hits give high values; factor 1 = untreated enzyme, 0 = blocked | activation factor at 5 µM | hit rate 1.4% among 96,000;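 active = activation factor of 2 or more for CYP2C9 at a 5 µM dose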;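 note: 0 = sulfaphenazole-blocked wells and 1 = vehicle-only wells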
# sEH inh: blocks human soluble epoxide hydrolase activity | P34913 | recombinant human sEH enzymatic activity assay | inhibition, % at 2 µM | hit rate 0.34% among 91,000 | AID 707; in the data active = inhibition above about 80%
# * = called active by the depositor; . = no result shown.
SMILES,sEH act,CYP2C19 inhib,CYP2C19 act,CYP2C9 inh,CYP2C9 activ,sEH inh
Cc1cc(C)nc(N2CCN(CC(=O)NCc3ccccc3)CC2)n1,-4,-9,1.1,-4,1,2
CC1=C(C(=O)OCC(C)C)C(c2ccsc2)NC(=O)N1 (stereo not given),-9,65*,0.3,52*,0.5,8
CC1CCN(CCCNC(=O)c2ccc(CSCc3cccc(Cl)c3)o2)CC1,10,1,1,1,1,-13
Cc1c(C(=O)N2CCCC2)sc(NC(=O)c2cccs2)c1C#N,12,8,0.9,94*,0.1,-8
O=c1c(-c2ccc(Br)cc2)coc2c(CN3CCOCC3)c(O)ccc12,5,19,0.8,58*,0.4,-4
Cn1c(NCCCO)nc2c(c1=O)C1(CCCCC1)Cc1ccccc1-2,0,78*,0.2,83*,0.2,-2
CCNC(=S)NNC(=O)c1ccc(OC(F)F)cc1,-14,27,0.7,8,0.9,15
Cc1ccc(C)c(N2CCN(C(=O)C3CCN(S(=O)(=O)c4cccc5nsnc45)CC3)CC2)c1,0,40,0.6,49,0.5,-2
N#Cc1c(N)n(CCc2ccc(F)cc2)c2nc3ccccc3nc12,-22,99*,0,80*,0.2,24
CCOc1ccc(/C(O)=C2/C(=O)C(=O)N(c3nc(C)c(C)s3)C2c2ccco2)cc1 (stereo not given),.,46,0.5,81*,0.2,.
O=C(NC1(C(F)(F)F)C(=O)Nc2c1c(=O)[nH]c(=O)n2Cc1ccco1)C1CCCCC1 (stereo not given),4,-12,1.1,-7,1.1,-6
COC(=O)C1=C(C)OC(N)=C(C#N)C1c1ccc(OC)c(CSc2ccccn2)c1 (stereo not given),13,79*,0.2,89*,0.1,-17
COCCOC(=O)C1=C(C)NC(=O)NC1C1CC=CCC1 (stereo not given),0,96*,0,30,0.7,0
Cc1ccc2c(c1)nnn2C1CCN(C(=O)C2CCCCC2)CC1,.,91*,0.1,61*,0.4,.
c1ccc2c(SCc3cn4cccnc4n3)ncnc2c1,3,54*,0.5,2,1,-4
COc1ccc(OCCCC(=O)NCc2ccco2)cc1,-7,20,0.8,10,0.9,8
C=CCn1c(SCC(=O)NC2CCS(=O)(=O)C2)nc2scc(C3CC3)c2c1=O (stereo not given),-7,36,0.6,72*,0.3,7
CCOC(=O)N1CCN(c2nnnn2-c2ccccc2)CC1,8,91*,0.1,49,0.5,-6
COc1ccc2c3c(cccc13)N(C)N=C2C,11,74*,0.3,63*,0.4,-10
COc1ccc(C2(O)CC3CCC(C2)N3c2cc(C)nc(-c3ccccc3)n2)cc1 (stereo not given),6,53*,0.5,93*,0.1,-6
Cc1ccc(Nc2ncc3c(n2)CC(c2ccco2)CC3=O)c(C)c1 (stereo not given),10,34,0.7,67*,0.3,-11
CCn1c(-c2ccccc2Cl)nn(CC(=O)Nc2ccccc2OC)c1=S,-10,91*,0.1,-31,1.3,13
Cn1c(=O)[nH]c(=O)c2c1nc(Br)n2CCCO,9,-2,1,46,0.5,-10
S=C(c1ccc(-c2cccc(Cl)c2)o1)N1CCOCC1,.,50*,0.5,16,0.8,.
Nc1ncn(C23CC4CC(CC(C4)C2)C3)n1,-1,1,1,6,0.9,3
SMILES,sEH act,CYP2C19 inhib,CYP2C19 act,CYP2C9 inh,CYP2C9 activ,sEH inh
CC(=O)N1CCc2cc(S(=O)(=O)NCCC(=O)NCCc3ccc(C)cc3)ccc21,.,6,0.9,59*,0.4,.
Cn1c(=O)oc2cc(S(=O)(=O)NCC3CCCO3)ccc21 (stereo not given),-9,.,.,.,.,13
CCOC(=O)CN(Cc1ccccc1)S(=O)(=O)c1ccc(NC(C)=O)cc1,12,48,0.5,-5,1,-13
O=C(CSc1ccccc1)Nc1ccncc1,-1,90*,0.1,85*,0.1,4
Cc1ccc(SCC(=O)Nc2cccc(-c3nnc(-c4ccco4)o3)c2)cc1,-6,23,0.8,91*,0.1,8
CCOc1cccc(NC(=O)C2CC(=O)N(C)C2)c1 (stereo not given),4,-4,1,-10,1.1,-4
N#Cc1c(N)nc2c(c1N)CC(=O)N2c1ccccc1-c1ccccc1,.,96*,0,87*,0.1,.
O=C(CCCSc1nc2ccccc2[nH]1)N1CCN(c2ccc([N+](=O)[O-])cc2)CC1,2,33,0.7,-70,1.7,-4
CCOCC(=O)Nc1nc2ccc(OC)cc2s1,1,40,0.6,45,0.6,-2
CCOc1ccc(OCC)c(NC(=O)CCn2c(=O)oc3ccccc32)c1,-3,36,0.6,49,0.5,0
CS(=O)(=O)Nc1ccccc1C(=O)Nc1cccc(Cl)c1,-5,48,0.5,68*,0.3,6
N#CC1(c2ccccc2)CCC(=NO)CC1 (stereo not given),-2,37,0.6,19,0.8,3
O=C(Nc1ccc(Cl)cc1)NC1CCCCC1,.,-1,1,1,1,.
CCn1ncc(/C=C/C(=O)Nc2c(C)nn(Cc3ccc(Cl)cc3Cl)c2C)c1C,-6,-8,1.1,16,0.8,8
Cc1nn(Cc2ccc(F)cc2)c(C)c1NC(=O)c1cnn2cccnc12,8,41,0.6,-12,1.1,-5
CCOC(=O)Cn1c(Br)nc2c1c(=O)[nH]c(=O)n2C,14,5,0.9,12,0.9,-12
COc1ccc(CCNC(=S)Nc2cc(C)cc(C)c2)cc1,-11,62*,0.4,-44,1.4,12
Cc1cnc(NC(=O)CSc2nnc(-c3ccncc3)n2C2CCCCC2)s1,-1,76*,0.2,44,0.6,0
Cc1cccc(NC(=O)CN(c2ccc(C(C)C)cc2)S(=O)(=O)c2c(C)nn(C)c2C)n1,-11,96*,0,97*,0,9
Cc1nc(NCc2ccco2)[nH]c(=O)c1CCC(C)C,-5,57*,0.4,14,0.9,1
Cc1cc(C)n2nc(SCC3COc4ccccc4O3)nc2n1 (stereo not given),1,30,0.7,16,0.8,0
NS(=O)(=O)c1ccc(CCNC(=O)C2CCCN2C(=O)OCc2ccccc2)cc1 (stereo not given),-8,1,1,-7,1.1,8
C=CCSc1nc(-c2ccccc2)c(C#N)c(=O)[nH]1,16,14,0.9,44,0.6,-13
C=CCn1c(SC2CCOC2=O)nc2sc(C)c(C)c2c1=O (stereo not given),3,.,.,.,.,0
NC(=O)c1ccc(-c2ccc(Br)cc2)o1,4,51*,0.5,46,0.5,-5
Cc1cc(NC(=O)CCC(=O)N(c2ccccc2)C(C(=O)NC2CCCCC2)c2cccs2)no1 (stereo not given),6,.,.,.,.,-4
